An excerpt weighted towards active compounds, which were near 4.6% of everything screened.
TRHR ag: qHTS for Small Molecule Agonists and Allosteric Enhancers of Human TRH Receptor: Primary Screen for Agonists; Thyrotropin-releasing hormone receptor (Homo sapiens), P34981; TRHR cells, calcium flux fluo-8, FDSS agonist mode; activation, % at 2 µM; actives 0.18% (n = 360,000); AID 493084, 2011
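Steps: seed TRHR cells overnight; add fluo-8 no-wash Ca dye, RT 30 min–1.5 h; record 10 s baseline; pin-transfer compounds; monitor fluorescence 1 cycle/s for the agonist window. Calcium increases flag candidate agonists.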
TRHR PAM: qHTS for Small Molecule Agonists and Allosteric Enhancers of Human TRH Receptor: Primary Screen for Enhancers; Thyrotropin-releasing hormone receptor (Homo sapiens), P34981; TRHR cells, fluo-8 calcium fluorescence, EC20 TRH enhancement; enhancement, % at 2 µM; actives 0.66% (n = 360,000); AID 493056, 2011; in the data active = enhancement above about 30%
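TRHR-expressing cells loaded with fluo-8 calcium dye were read kinetically (ex 480/em 530) during compound addition, then stimulated with an EC20 of TRH (10 nM final). Enhancement of the Gq-mediated intracellular calcium response was scored.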
D1 potentiator: Potentiators of Human D1 Dopamine Receptor: qHTS | D(1A) dopamine receptor (Homo sapiens), P21728 | HEK293 TREx D1 cells, calcium flux, dopamine EC20 potentiation | potentiation, % at 10 µM | actives 0.036% (n = 360,000); in the data active = potentiation above about 30%
Target sequence (P21728 whole entry, looked up): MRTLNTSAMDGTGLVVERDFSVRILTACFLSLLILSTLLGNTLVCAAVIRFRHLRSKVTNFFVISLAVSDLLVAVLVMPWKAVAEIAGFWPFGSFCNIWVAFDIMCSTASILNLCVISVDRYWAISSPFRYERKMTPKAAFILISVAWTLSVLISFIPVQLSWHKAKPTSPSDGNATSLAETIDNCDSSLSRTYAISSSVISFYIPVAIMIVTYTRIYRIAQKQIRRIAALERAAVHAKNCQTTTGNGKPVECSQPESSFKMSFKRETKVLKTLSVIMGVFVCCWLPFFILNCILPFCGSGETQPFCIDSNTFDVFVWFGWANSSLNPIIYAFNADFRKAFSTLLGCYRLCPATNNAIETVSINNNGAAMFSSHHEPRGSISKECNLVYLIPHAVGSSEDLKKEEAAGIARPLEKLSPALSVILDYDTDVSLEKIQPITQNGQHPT
D1 antagonist: Antagonist of Human D 1 Dopamine Receptor: qHTS | actives 3.2% (n = 360,000) | HEK293 TREx D1 cells, calcium flux, dopamine EC80; hits give low values | AID 504652, 2011 | activity change, negative = inhibition, % at 10 µM | D(1A) dopamine receptor (Homo sapiens), P21728; in the data active = activity change below about -30%
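After overnight tetracycline induction at 30 C, force-coupled D1 HEK293 cells took up a no-wash calcium dye at room temperature. Compounds were added and monitored 180 s, and the response to EC80 dopamine was then recorded.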
D1 ag: Allosteric Agonists of the Human D1 Dopamine Receptor: qHTS. D(1A) dopamine receptor (Homo sapiens), P21728. HEK293 T-REx D1 cells, calcium flux, agonist mode. activation, % at 2 µM. actives 1% (n = 360,000)
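Tetracycline-induced HEK293 TREx D1 cells, force-coupled to calcium signalling, were dye-loaded with a no-wash calcium kit. Compound was pin-added after a 10 s baseline. Fluorescence was read kinetically at 1 cycle/s for 180 s, with calcium rises flagged as agonism.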
Numbers stand for hits; – = inactive; · = no result shown; ! = not active in a repeat. Cut-off read from the data, not from the text of the source, unless noted: active = activation above about 30%; inactive = the rest.

SMILES	TRHR ag	TRHR PAM	D1 potentiator	D1 antagonist	D1 ag
CCOC(=O)N1CCC(NC(=O)c2ccc3c(c2)N(Cc2ccc(F)cc2)C(=O)c2ccccc2S3=O)CC1 (configuration not stated)	–	37	–	–	–
COc1cc(C)nc(NCc2ccccc2)n1	–	–	–	–	–
O=C(c1ccc(Cl)cc1)N1CCN(c2ccnc3cc(Cl)ccc23)CC1	–	–	–	-55	–
Cc1ccc(CN(Cc2ccco2)C(=O)c2oc3ccc(C)cc3c2C)cc1	–	–	–	–	37
CCOC(=O)Cn1c(=O)n(C2CCCCC2)c2nc(-c3cccc(C)c3)nc(C(N)=O)c21	–	–	–	-85.7	–
CCCCCS(=O)(=O)c1oc(-c2cccs2)nc1S(=O)(=O)c1ccc(C)cc1	–	–	–	–	–
CCOC(=O)c1c(C)[nH]c(C)c1S(=O)(=O)N(C)CC(=O)NCc1cccc(Br)c1	–	–	–	-36!	–
CCc1c(C)sc(NC(=O)c2cc(-c3cccc(Cl)c3)on2)c1C#N	–	–	–	–	–
CCc1ccc(N(CC(=O)NC2CC2)S(=O)(=O)c2ccc(C)cc2)cc1	–	–	–	-42.7	–
Cc1cc(NC2CCCCC2)nc2ccccc12	–	–	–	-33	–
Nc1c(-c2nc(-c3ccc4c(c3)OCO4)cs2)c2ccccn2c1C(=O)c1ccc(Cl)cc1	–	–	–	–	–
COc1ccc(NC(=O)CO/N=C2/CCCc3nonc32)c(OC)c1	–	–	–	-32	–
Cc1ccc(C(=O)COC(=O)CN2C(=O)C3C4CCC(C4)C3C2=O)cc1[N+](=O)[O-] (configuration not stated)	–	–	–	–	–
COc1ccc(CNC(=O)C2CCCN(S(=O)(=O)c3ccc4c(ccn4C)c3)C2)c(OC)c1 (configuration not stated)	–	–	–	–	–
NC(=O)C1CCN(C(=O)c2ccc3c(c2)N(Cc2cccc(Cl)c2)C(=O)c2ccccc2S3=O)CC1 (configuration not stated)	–	–	–	–	–
COc1ccc(-c2cc(CCCC(=O)NCCc3ccc(OC)cc3OC)no2)cc1	–	–	–	-44	–
CCCOc1ccc(S(=O)(=O)NCc2ccc(OC)cc2)cc1	–	–	–	-44	–
O=C(NCCCN1CCOCC1)c1ccccc1N1C(=O)[C@@H]2Cc3c([nH]c4ccccc34)C(c3cccc(Cl)c3)N2C1=O (some centres not stated)	–	–	–	-46	–
Cn1c(=O)c2c(nc(NCc3ccc4c(c3)OCO4)n2Cc2ccccc2Cl)n(C)c1=O	–	–	–	-81	–
CCc1ccc2occ(CC(=O)Nc3ccccc3C(F)(F)F)c2c1	–	–	–	–	–
CC(C)CC(=O)Nc1nnc(S(=O)(=O)N2CCc3ccccc32)s1	–	–	–	-46!	–
Cc1cccc(-c2nc(CCNC(=O)c3ccccc3Br)cs2)c1	–	–	–	-38.7	–
CC(C)C(=O)N1CCN(c2ccc(NC(=O)COc3ccccc3[N+](=O)[O-])cc2)CC1	–	–	–	-31.2	–
N#C/C(=C\c1ccc(O)cc1)C(=O)NCc1ccccc1	–	–	–	–	–
O=C(Cc1cccs1)Nc1cccc(-c2nc3cc4ccccc4cc3[nH]2)c1	–	–	–	-38.4	–
SMILES	TRHR ag	TRHR PAM	D1 potentiator	D1 antagonist	D1 ag
CC(=Nc1ccc(O)cc1)c1sc2ccccc2c1O	–	–	–	–	53.3
CCOC(=O)CN(c1ccccn1)S(=O)(=O)c1ccc(OC)cc1	–	–	–	–	–
O=C(Cn1cc(Cl)c([N+](=O)[O-])n1)NCCC1=CCCCC1	–	–	–	–	–
CCC(=O)N1CCc2cc(S(=O)(=O)NCCC(=O)Nc3ccc(OC)cc3)ccc21	–	–	–	–	–
O=C(Nc1ccc(S(=O)(=O)N2CCCC2)cc1)C1CCCCC1	–	–	–	–	–
Cc1ccc(CNC(=O)Cn2c3ncccc3c(=O)n2-c2ccc(C)cc2)cc1	–	–	–	-57	–
Oc1ccccc1CNc1ccc(OC(F)(F)F)cc1	–	–	–	–	–
Cc1cccc(Cn2cc(S(=O)(=O)c3ccc(Cl)cc3)c(=O)c3cc4c(cc32)OCO4)c1	–	–	–	–	–
CCn1c(=O)sc2cc(NS(=O)(=O)c3ccc(F)c(C)c3)ccc21	–	–	–	–	–
COc1cc(CN(C(=O)COc2ccccc2)c2ccccn2)cc(OC)c1OC	–	–	–	–	–
CC(=O)c1ccc(NC(=O)Cn2c(=O)nc(-c3ccccc3)c3cc(Cl)ccc32)cc1	–	–	–	–	–
O=C(Cc1c(F)cccc1Cl)N1CCOCC1	–	–	–	-35.6	–
Cc1ccc2c(CC(=O)NNC(=O)c3ccncc3)coc2c1	–	–	–	–	–
COc1ccc(C(CCN2CCCC2)c2c(O)cc(OC)cc2OC)cc1 (configuration not stated)	–	–	–	–	–
CC/C(=N\Nc1ccccc1[N+](=O)[O-])c1ccc(O)cc1	–	–	–	–	–
CCOC(=O)CC1=C(C(=O)OCC)C(c2cccnc2)C(C#N)=C(N)O1 (configuration not stated)	–	33	–	–	–
Cc1ccc(Cn2ncc3c(NCCN(C)C)ncnc32)cc1	–	–	–	–	–
COc1cccc(NC(=O)CN2C=NS(=O)(=O)c3ccccc32)c1	–	–	–	–	–
CCOC(=O)c1cncc(C#CCO)c1	–	–	–	–	–
CC(C)CNC(=O)c1cccc(NC(=O)CSc2ccc(Cl)cc2)c1	–	–	–	–	–
CC(=O)N(/N=C1\Sc2ccccc2C1=O)c1ccccc1	–	–	–	-44	–
COc1cc(/C=C/C(=O)OCC(=O)c2ccc3c(c2)NC(=O)CO3)ccc1OC(F)F	–	–	·	–	–
CCOc1c(Cl)cc(CNc2ccc(N3CCCC3)cc2)cc1OC	–	–	–	–	–
O=Cc1c(NCc2ccccc2Cl)c2ccccc2[nH]c1=O	–	–	–	-33.1	–
COc1ccc(OC)c(CCNc2ncnc3onc(-c4ccc(F)cc4)c23)c1	–	–	–	-32.4	33.3
CCCCNC(=O)C1CCCN(S(=O)(=O)CCC)C1 (configuration not stated)	–	–	–	-32	–
Cc1cc(-c2nn3c(-c4ccccc4)nnc3s2)c2ccccc2n1	–	–	–	-33	–

Screening results from PubChem.
